This is an account of results in ChEMBL document CHEMBL3988442, “University of Dundee, Small-Polar-MMV Screening Library” (2021).

Hit rate of the full screen: of about 48,000 compounds, about 13,000 (27%) showed an effect of 50% or more. Some of the results follow.

The test relates to Wolbachia pipientis. Briefly: Anti-Wolbachia Cell-Based Screen. The format is functional. Also noted: scale not given: in the data most compounds retested in dose-response had high values. The conditions noted are these: 5 µM.
For `Cc1cc(N2CC[C@H](O)C2)n2nc(C)c(C)c2n1`, the “Percent Effect” value is -7.079%.
For `Cc1c(Cl)c(CN2CCCC2Cn2cncn2)nc2ccccc12` (configuration not stated), the “Percent Effect” value is given as 0.2475%.
Regarding `Cc1cc(C)nc(N2C[C@H]3OC(=O)N(CCc4cccc(Cl)c4)[C@H]3C2)n1`, the “Percent Effect” value stood at -8.827%.
As to `Cc1ccc(S(N)(=O)=O)cc1C(=O)N1C[C@@H](CN(C)C)[C@@H](CO)C1`, the “Percent Effect” value is on record as 4.643%.
As to `CC(C)Cc1noc(CN(C)C(=O)C2COc3ccccc3C2)n1` (configuration not stated), the “Percent Effect” value was -0.9273%.
The same measure for `O=C([C@H]1CCCO1)N1CCN(Cc2cccnc2)c2ncccc2C1`: 109.6%; for `O=c1c(C(F)(F)F)cccn1Cc1nnc(-c2cccnc2)o1`: -24.3%; for `CC(C)[C@]1(O)CN(C(=O)C2(Cn3cccn3)CC2)C[C@H]1C`: 94.9%.
Turning to `Cc1cnn(CC2CCCN2Cc2nccn2CC(F)(F)F)c1` (configuration not stated), the “Percent Effect” value is reported as 129.3%.
On to `CCC(NC1CCCC1)c1ccc(S(C)(=O)=O)cc1` (configuration not stated), for which the “Percent Effect” value is 102.8%.
Next, `CCOCCN1CCN(CCOC)CC1C` (configuration not stated): -2.366%; `N#Cc1cccnc1NCc1cccnc1N1CCCCC1`: 16.56%.
Next, `O=C1CCNc2ncc(-c3ccc(Cl)cc3)cc2CN1C1CC1`: 113.7%; `Cn1ncc2c(=O)[nH]c(N3CCCC3c3cccs3)nc21` (configuration not stated): 2.416%; `O=C(NC1CCCN(c2ccccc2F)C1)c1ccon1` (configuration not stated): 18.57%.
Turning to `COc1cccc2c1OCC(CNC(=O)CSc1ccccn1)C2` (configuration not stated), the “Percent Effect” value is listed as -6.827%.
`CC(C)c1nnc2n1CCN(Cc1csc(-c3cnn(C)c3)n1)C2`: the “Percent Effect” value was -7.082%.
In the case of `Cn1ncc2c1CCCC2NCc1ccc(OCc2cccnc2)cc1` (configuration not stated), the “Percent Effect” value is 102.9%.
As to `Cc1ncccc1OC1(C(=O)NCc2noc(C(C)C)n2)CCNCC1`, the “Percent Effect” value is -7.244%.
The same measure for `Cn1nc(CN2CCOCC2)c2c1CN(Cc1ccsc1)C2.O=C(O)C(F)(F)F.O=C(O)C(F)(F)F`: 1.369%; for `O=C1CCc2cc(-c3csc(CCN4CCCC4=O)n3)ccc2N1`: -1.736%.
With `CCCN1CCC(c2nc3ccc(NCc4cccnc4)cn3n2)CC1.O=C(O)C(F)(F)F.O=C(O)C(F)(F)F.O=C(O)C(F)(F)F`, the “Percent Effect” value is listed as -17.81%.
In the case of `COc1cccc(OCC2CCCN(C(=O)c3cnn(C)c3)C2)c1` (configuration not stated), the “Percent Effect” value is recorded as -49.1%.
The same measure for `Cc1cc(NC(=O)CNc2ccc(Br)cc2F)on1`: -13.69%; for `O=C(COC1CCCCC1)Nc1ccn(Cc2cccnc2)n1`: 3.333%; for `CC(=O)N1CCC(c2cccc(NC3CCOCC3)n2)CC1`: 84.73%.
Turning to `CC(C)c1nnc2n1CCN(C(=O)COc1ccc(C(N)=O)cc1)C2`, the “Percent Effect” value is on record as -6.982%.
For the molecule `CC(C)NC(=O)[C@@H]1CN(C)C[C@]12COc1ccc(F)cc1C2=O`, the “Percent Effect” value was 126.3%.
For `COC[C@@H]1CCCN1C(=O)c1cc(-c2ccc(OC)cc2)n[nH]1`, the “Percent Effect” value is -15.89%.
On to `COc1ccccc1CC1CCCN(CC(=O)NC2CC2)C1` (configuration not stated), for which the “Percent Effect” value is given as 10.43%.
The same measure for `Fc1ccc(CN2CCCC3(COCCN(Cc4c[nH]nn4)C3)C2)cc1.O=C(O)C(F)(F)F.O=C(O)C(F)(F)F` (configuration not stated): -5.043%; for `COCc1nc(C(=O)N2CCN(Cc3cc(C)on3)CC2)cs1`: -18.23%.
With `O=C(c1ccccc1)N1CCO[C@@H]2CN(Cc3ccc[nH]3)C[C@@H]2C1`, the “Percent Effect” value was 106.1%.
Consider `CS(=O)(=O)N1C[C@@H]2CC[C@H](C1)N(Cc1cscn1)C2=O`, for which the “Percent Effect” value is recorded as -6.714%.
Next, `CC(C)NC(=O)NCC(Cc1ccc(F)cc1)C(N)=O` (configuration not stated): 96.65%.
Turning to `Cc1nc(-c2ccco2)ccc1C(=O)N1CCCC1Cn1cccn1` (configuration not stated), the “Percent Effect” value amounted to -3.884%.
On to `COc1cc(C)cc(-c2nc3c([nH]2)CCNC3)c1OC`, for which the “Percent Effect” value is 7.084%.
On to `CC(C)c1ccc(-n2cc(O)c(C(=O)O)n2)cc1`, for which the “Percent Effect” value is listed as 3.312%.
Take `CCCS(=O)(=O)N(C)C(=O)CCc1ccsc1`: the “Percent Effect” value is reported as -1.511%.
With `O=C(O)C(F)(F)F.O=C(c1cscn1)N1CCC2(CCN(Cc3nccs3)CC2)C1`, the “Percent Effect” value amounted to 11.65%.
For `Cc1csc2c(C3CCCN(C(=O)Cn4cncn4)C3)nc(C)n12` (configuration not stated), the “Percent Effect” value came to 83.22%.
The same measure for `Cc1cc(C(=O)NCCN2CCCCCC2)nn1C(C)(C)C`: 99.33%.
Regarding `CCc1cc(C(=O)N[C@H]2CN(CCS(C)(=O)=O)C[C@@H]2C2CC2)[nH]n1`, the “Percent Effect” value is on record as -10.24%.
As to `CN(Cc1ccc(Cl)c(F)c1)C(=O)c1ccncc1F`, the “Percent Effect” value is 5.158%.
With `CCc1ccccc1NC(=O)N1CCn2cnc(COC)c2C1`, the “Percent Effect” value is 1.009%.
For the molecule `Cc1nn(C)cc1S(=O)(=O)NCC(c1ccccc1)N1CCCCCC1.Cl` (configuration not stated), the “Percent Effect” value is 112.3%.
As to `CN1CCN(S(=O)(=O)c2ncn(C)c2Cl)CC1`, the “Percent Effect” value was determined as 8.331%.
`CC(=O)N1CCN(C(=O)CNc2ccc3ncsc3c2)CC1`: the “Percent Effect” value was -9.479%.
Regarding `Cc1cccn2cc(CN3CCCC(c4ccn[nH]4)C3)nc12` (configuration not stated), the “Percent Effect” value is listed as 3.062%.
In the case of `CCC(C)c1ccc(NC(=O)C2CCN(C(=O)COC)CC2)cc1` (configuration not stated), the “Percent Effect” value came out at -13.47%.
Consider `N#Cc1ccccc1N1CCN(C(=O)NCC(=O)N2CCCC2)CC1`, for which the “Percent Effect” value is on record as -1.371%.
The same measure for `O=C(NCC(O)c1cccs1)c1ccco1` (configuration not stated): -9.342%; for `CN(Cc1cnc(C(C)(C)C)nc1)Cc1nc2ccc(F)cc2[nH]1`: 92.92%; for `Cn1nccc1-c1ncc2c(c1C(=O)O)CCN(Cc1ccccc1)C2.O=C(O)C(F)(F)F.O=C(O)C(F)(F)F.O=C(O)C(F)(F)F`: -10.76%.
Turning to `CSCCc1c(-c2ccccc2)ncn1[C@H]1C[C@@H](C(=O)O)N(C)C1`, the “Percent Effect” value is 9.47%.
As for `CCC(C)Oc1cc(C(=O)Nc2nnc(C(C)C)[nH]2)ccn1` (configuration not stated), the “Percent Effect” value is -13.47%.
Consider `COc1ccccc1NC(=O)c1ccc(C)n1C`, for which the “Percent Effect” value is 99.48%.
With `COc1cc(C)ccc1OCCC(=O)N1CCCC1Cn1cccn1` (configuration not stated), the “Percent Effect” value came to 6.133%.
With `Cc1cc(N2CCCC(c3n[nH]c4ncccc34)C2)ncn1` (configuration not stated), the “Percent Effect” value turned out to be 73.09%.
The same measure for `N#Cc1cccnc1N1CCC(Nc2ccccc2)C1` (configuration not stated): 96.82%.
The same measure for `Cc1c(CNC(=O)C2CCCN2C(=O)C2CC2)oc2ccccc12` (configuration not stated): -1.359%; for `CNC(=O)CSc1nc2c(cnn2Cc2ccc(F)cc2)c(=O)[nH]1`: -13.84%; for `CCS(=O)(=O)N1CCC2(CC1)CC[C@@]1(C(=O)N(C)C)CN(C(C)=O)C[C@@H]21`: -13.65%.
Next, `COc1ccc2c(ccn2CCC(=O)Nc2nc[nH]n2)c1`: 112.1%; `CCS(=O)(=O)N1CCC2(CN(Cc3ccc(C)o3)C2)C1`: -24.8%; `CS(=O)(=O)N[C@@H]1CCN(Cc2cccs2)[C@H]1Cc1cccnc1`: -19.82%.
Consider `CN(C)CCC1CCCCN1Cc1cnc(-c2ccccn2)nc1` (configuration not stated), for which the “Percent Effect” value is reported as -28.12%.
Consider `CN(C)S(=O)(=O)c1ccc(CNC(=O)C2CC(=O)N(C(C)(C)C)C2)cc1` (configuration not stated), for which the “Percent Effect” value was determined as 129.4%.
Take `COc1ncc(C(=O)N2CCC(c3nc(C)n4ccsc34)CC2)cn1`: the “Percent Effect” value is reported as 120.4%.
Consider `CS(=O)(=O)N1CCCC12CCCN(C(=O)c1ccc3c(c1)OCO3)C2` (configuration not stated), for which the “Percent Effect” value was -9.352%.
As for `O=c1cc(-c2ccc(F)cc2)nc2n1CCCCC2`, the “Percent Effect” value is listed as 114%.
Turning to `OCCN1CCN(CC2(O)CCCCC2)CC1`, the “Percent Effect” value is on record as -8.643%.
